Test results as given in PubChem BioAssay AID463173 (ICCB-Longwood Screening Facility, Harvard Medical School, 2010).
About 4,300 (8.3%) of roughly 52,000 compounds were called active. The entries come from a sample that favours actives as a whole. Unmarked numbers belong to inactive results. No stated cut-off is given here; in the data, active means survival mostly below about 52% (no sharp cut-off); inactive means mostly above about 56%.

What follows are compounds tested on DeltatarO mutant (assay: growth inhibition of S. aureus wild type versus tarO mutant, primary screen, teichoic acid synthesis inhibitors, RN4220, OD600 (AID 463173)). Conditions: OD600, 18 h, hits give low values, screened at 18.75 µg/mL (by protocol).
For Cc1ccc(-n2c(SCC(=O)O)nc3sc4c(c3c2=O)CCCC4)cc1, the survival was 90%.
Cc1ccccc1-c1noc(-c2cccnc2NCc2ccco2)n1 gave a survival of 52%.
For CCOc1cc(C2Sc3ccccc3NC3=C2C(=O)c2ccccc23)ccc1O (stereo not given), the survival was 48%.
COc1ccccc1NC(=O)N(Cc1nnc2n1CCCCC2)c1ccc(F)cc1 was tested, and the survival was 91%.
With Cc1ccc(NC(=O)c2nc(S(C)(=O)=O)ncc2N(Cc2ccco2)Cc2ccccc2F)c(C)c1 the survival was 37% (active).
Cc1nc2ccc(S(=O)(=O)NC(C(=O)NCc3ccccc3Cl)C(C)C)cc2s1 (stereo not given) was tested, and the survival was 102%.
In the case of CCCOc1ccc(C2c3c(-c4ccccc4O)n[nH]c3C(=O)N2Cc2cccnc2)cc1 (stereo not given), the survival is reported as 3% (active).
For O=C(/C=C/c1ccco1)NC(=S)NC1CCCCC1, the survival was 115%.
N#Cc1ccc2c(c1)nc1c3cccc4cccc(c(=O)n21)c43 was tested, and the survival was 72%.
With Cc1cccc(NC(=O)CN(c2ccc(C(C)C)cc2)S(=O)(=O)c2c(C)nn(C)c2C)c1C the survival was 42% (active).
Work on Cc1ccc(S(=O)(=O)NCc2nc3cccnc3n2Cc2ccccc2Cl)c(C)c1 yielded a survival of 89%.
For Cc1ccc(NC(=O)Cn2c(=O)n(Cc3ccc(C(=O)NCc4ccc5c(c4)OCO5)cc3)c(=O)c3ccccc32)cc1, the survival was 102%.
COc1ccc(C(=O)NCC(c2ccc(N(C)C)cc2)N2CCc3ccccc32)cc1 (stereo not given) showed a survival of 118%.
Work on COc1ccc(CCNC(=O)CSc2cn(CCNC(=O)c3ccccc3F)c3ccccc23)cc1OC yielded a survival of 137%.
CC(C)CCOc1ccc(C2N=C(N)Nc3nc4ccccc4n32)cc1 (stereo not given) was tested, and the survival was -3% (active).
In the case of CC(C)(C)NC(=O)COc1ccc(CNc2ccc3c(c2)OCCO3)cc1, the survival is reported as 87%.
COc1ccc(-c2ccc(NS(=O)(=O)c3cccc(C)c3)cc2)nn1 showed a survival of 75%.
Compound CCCCC(CC)CNC(=O)C1CCC(CNS(=O)(=O)c2cccc3nsnc23)CC1 (stereo not given) has a survival of 65%.
O=C(O)C(Cc1c[nH]c2ccccc12)Nc1ncnc2c1oc1ccccc12 (stereo not given) was tested, and the survival was 76%.
With CCc1ccc(NC(=O)CSc2nc(C)cc(COC)c2C#N)cc1 the survival was 84%.
Work on O=C(CN(c1ccc(Cl)c(C(F)(F)F)c1)S(=O)(=O)c1ccccc1)N1CCc2ccccc2C1 yielded a survival of 42%.
Work on Cc1ccc(C(=O)c2oc3ccccc3c2NC(=O)Cc2ccccc2)cc1 yielded a survival of 50%.
Work on CCCCOc1ccc(C2=NC(c3ccncc3)=Nc3ccc(OCC)cc3N2)cc1 yielded a survival of 75%.
Work on CC1CCCN(C(=O)c2cc3c(=O)n(C)c4ccccc4c3s2)C1 (stereo not given) yielded a survival of 138%.
COc1cccc(C(=O)Nc2ccc3nc(SCc4ccc(C)cc4)sc3c2)c1 gave a survival of 64%.
Work on CCc1ccccc1Nc1nc2cc(Cl)c(Cl)cc2nc1-n1nc(C)cc1C yielded a survival of 89%.
Compound Cc1ccc2oc(=O)c3cnn(CC(=O)N4CCN(c5ccccc5)CC4)c3c2c1 has a survival of 123%.
COc1ccc(-n2ccnc2SCC(=O)Nc2cccc(OC)c2)cc1 was tested, and the survival was 98%.
For Oc1ccc(NCc2ccccc2OCc2ccccc2Cl)cc1, the survival was 52% (active).
With CCOC(=O)c1cc2c(=O)n3ccccc3nc2n(Cc2ccco2)c1=NC(=O)c1ccc(Br)cc1 the survival was 55%.
In the case of COc1cc(OC)c(NC(=O)c2cc(C)nc3c2c(C)nn3-c2ccc(C)cc2)cc1Cl, the survival is reported as 103%.
Work on COc1ccccc1C(=O)Nc1nnc(SCc2cc(=O)c3cc(Cl)ccc3[nH]2)s1 yielded a survival of 62%.
Compound COc1cccc(C(=O)N(Cc2ccc(C)o2)C2CCS(=O)(=O)C2)c1 (stereo not given) has a survival of 96%.
CCOC(=O)CSc1nnc2n(-c3ccccc3)c(=O)c3c4c(sc3n12)COC(C(C)C)C4 (stereo not given) showed a survival of 74%.
O=C(c1ccco1)N1CCN(C(c2ccccc2)c2nnnn2Cc2ccccc2)CC1 (stereo not given) was tested, and the survival was 88%.
COc1ccc(CNC(=O)c2cc3ccccn3n2)cc1OC showed a survival of 79%.
For CCOc1ccc(C(=O)N(Cc2nc(-c3cccc(C)c3)no2)C(C)C)cc1, the survival was 0% (active).
For CC1CCc2c(sc(NC(=O)c3ccccc3)c2C(=O)Nc2ccccc2)C1 (stereo not given), the survival was 42% (active).
For Cc1ccc(C(C)C)c(OCC(=O)Nc2cccc(-c3nc4ncccc4o3)c2)c1, the survival was 2% (active).
Compound Cc1ccc(NC(=O)CSc2nc3ccccc3nc2Cc2ccccc2F)cc1F has a survival of 107%.
With CC(C)(C)OC(=O)N1CCC(c2c(C(=O)N3CCN(c4ccccc4)CC3)cnn2-c2ccccc2)CC1 the survival was 81%.
For O=C(Nc1cccnc1)c1ccccc1Oc1ccccc1, the survival was 65% (active).
Cc1cccc(C(=O)Nc2ccc3oc(-c4ccncc4)nc3c2)c1 gave a survival of 62%.
Compound CCc1cccc(C)c1Nc1c(-c2ccc(SC)cc2)nc2sccn12 has a survival of 50%.
Cc1ccc(Cn2c(CCNC(=O)C(C)C)nc3ccccc32)cc1 showed a survival of 78%.
For Cc1ccc(NS(=O)(=O)c2cn(C)c(C)n2)c(Br)c1, the survival was 69%.
In the case of CCCOc1ccccc1-c1nc(SCC(=O)c2ccccc2)n[nH]1, the survival is reported as 109%.
Cc1ccc2nc(NC(=O)c3nc(SCc4ccccc4C)ncc3Cl)sc2c1 gave a survival of 98%.
With CC(=O)Nc1nonc1-c1nnc(SCc2ccc(F)cc2Cl)n1C the survival was 45%.
Work on CCOc1ccccc1CNC(=O)c1ccc(Cn2c(SCc3ccccc3)nc3cccnc32)cc1 yielded a survival of 74%.
With Cc1oc(-c2cccc(Cl)c2)nc1CN1CCCC(C(=O)NCc2ccc(Cl)cc2)C1 (stereo not given) the survival was -1% (active).
For Oc1c(C(c2ccccc2)N2CCN(Cc3ccccc3)CC2)sc2nc(-c3ccco3)nn12 (stereo not given), the survival was 37% (active).
With COc1ccccc1NC(=O)c1c(C)cc(C)nc1SCC(=O)c1ccc(Cl)cc1 the survival was 93%.
O=c1n(Cc2cccc(C(F)(F)F)c2)c2ccccc2c2nc(-c3ccccc3)nn12 was tested, and the survival was 80%.
For Cc1cccc(C)c1NC(=O)c1ccc2c(c1)nnn2C1CCCC1, the survival was -5% (active).
COc1cccc(NC(=O)c2oc3ccccc3c2NC(=O)c2cc3ccccc3o2)c1 gave a survival of 51%.
With Cc1ccc(NC(=O)c2ccc(NC(=O)N3CCSc4ncccc43)cc2)cc1Cl the survival was 109%.
With CCc1ccccc1NC(=O)Nc1ccc2c(c1)N(CC)C(=O)c1ccccc1S2 the survival was 41% (active).
In the case of CCN1CCN(c2cc(C)c3cc(NC(=O)c4cc(OC)c(OC)c(OC)c4)ccc3n2)CC1, the survival is reported as 78%.
For CCCCc1nc2ccccc2n2c(-c3ccc(OC)cc3)c3c(=O)n(C)c(=O)n(C)c3c12, the survival was 49%.
For Cc1ccc(CNC(=O)Cn2ncc3c([nH]c4ccc(C)cc43)c2=O)cc1, the survival was 88%.
Work on COc1ccc(Cn2nnc3c(=O)[nH]c(C4CCCN(C(=O)c5ccc(C)cc5)C4)nc32)cc1 (stereo not given) yielded a survival of 107%.
Work on Cc1ccc(-c2nnc3ccccc3c2C(=O)Nc2ccc(C)c(F)c2)cc1 yielded a survival of 80%.
COC(=O)c1sc(N2C(=O)c3oc4ccccc4c(=O)c3C2c2ccc(O)cc2)nc1C (stereo not given) showed a survival of 121%.
For Cc1cccn2c(=O)cc(COc3ccc(NC(=O)c4cccc(F)c4)cc3)nc12, the survival was 17% (active).
With CCN(CC)C(=O)c1cc(-c2ccc(Cl)cc2)on1 the survival was 36% (active).
Cc1c(-c2nc(-c3ccccc3)no2)nnn1-c1cccc(C(F)(F)F)c1 gave a survival of 80%.
Cc1nn(C)c(C)c1CCNC(=O)Nc1cccc(Cl)c1C was tested, and the survival was 67%.
Work on CON(C)c1nc(OCCNC(=O)OCc2ccc(Cl)cc2Cl)nc(N(C)C)n1 yielded a survival of 76%.
COc1ccc(C(=O)Nc2ccc(N3CCN(c4ccccc4)CC3)c(C(=O)O)c2)cc1 showed a survival of 94%.
CCC(=O)N1CCc2cc(Br)cc(S(=O)(=O)N3CCC(C(=O)Nc4ccccc4CC)CC3)c21 gave a survival of 84%.
Cc1ccc(-n2nc(CO)c(C(=O)NCc3cccs3)n2)cc1 gave a survival of 92%.
COc1ccccc1-n1c(SCC(=O)Nc2ccc(C)cc2)nc(O)cc1=O gave a survival of 61%.
Compound CNC(=O)c1c(NC(=O)c2ccc(S(=O)(=O)N3CCCC(C)C3)cc2)sc2c1CCC2 (stereo not given) has a survival of 92%.
For CN(Cc1ccccc1)c1ccc(-c2nc(-c3ccncc3)no2)cc1[N+](=O)[O-], the survival was 63%.
Compound COc1ccc(C(=O)Oc2c(Sc3ccccc3)c(C)nn2-c2ccccc2)c(OC)c1 has a survival of 114%.
CCOc1ccc(CCNC(=O)CCSCc2cccc(Cl)c2)cc1OCC gave a survival of 81%.
COc1cc(C2C(C(=O)Nc3ccccc3C)=C(C)Nc3ncnn32)ccc1OCC(N)=O (stereo not given) gave a survival of 82%.
Compound Cc1ccc(S(=O)(=O)CCc2nnc(NC(=O)CCCC(=O)Nc3cc(C)on3)s2)cc1 has a survival of 104%.
Compound COc1cc(OC)c(NS(=O)(=O)c2cc(-c3cnc(C)o3)ccc2OC)cc1Cl has a survival of 67%.
For Cc1ccc(NC(=O)C2CCC(CNS(=O)(=O)c3ccc4c(c3)C(C)(C)C(=O)N4C)CC2)cc1 (stereo not given), the survival was 67% (active).
COc1ccc(C2=C(C(C)=O)Sc3nnc(-c4ccccc4)n3N2C(C)=O)cc1 gave a survival of 87%.
In the case of CCn1c(C(=O)NCc2ccccc2C)cc2oc3ccccc3c21, the survival is reported as 14% (active).
Work on O=C(CSc1oc(-c2ccc(F)cc2)nc1S(=O)(=O)c1ccc(Br)cc1)NC1CCCCC1 yielded a survival of 64%.
Work on CNC(=O)C1CCC(Cn2c(=O)c3sccc3n(CC(=O)Nc3cc(C)cc(C)c3)c2=O)CC1 (stereo not given) yielded a survival of 70%.
CCCCN(CCCC)CCCNC(=O)c1ccc2nc(N3CCCCC3)sc2c1 gave a survival of 102%.
In the case of Cc1ccc(-c2nc3sccn3c2Nc2ccc(C)c(C)c2)cc1, the survival is reported as 36% (active).
COc1ccc(C(=O)NCc2ccc3c(c2)CCN3C(=O)c2cccc(C)c2)cc1OC was tested, and the survival was 119%.
Cc1ccc(CCNC(=O)c2cc3c(s2)-c2c(C)cccc2OC3)cc1 gave a survival of 93%.
Cc1nc2cc(-c3ccccc3)nn2c(C)c1CCC(=O)NCCc1ccccc1 gave a survival of 54%.
